Compound activity: PubChem, National Center for Advancing Translational Sciences (NCATS)
PK Bst: alters activity of Bacillus stearothermophilus pyruvate kinase; purified pyruvate kinase, luminescence ATP production; ribose 5-phosphate activator present at AC10; Potency, µM; actives 1.2% (n = 51,000); AID 361; in the data active means potency below about 11 µM; inconclusive means mostly about 12 µM to 25 µM;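 the screen sought inhibitors and activators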
FLuc inh: blocks Photinus pyralis firefly luciferase activity; actives 2.2% (n = 72,000); purified firefly luciferase, luminescence, 8 min; Potency, µM (highest dose often 57.1 µM), most hits filed as inhibitors; P08659; further: nearly all actives have a fitted effect of over 40% in size
Target sequence (P08659 whole entry, looked up): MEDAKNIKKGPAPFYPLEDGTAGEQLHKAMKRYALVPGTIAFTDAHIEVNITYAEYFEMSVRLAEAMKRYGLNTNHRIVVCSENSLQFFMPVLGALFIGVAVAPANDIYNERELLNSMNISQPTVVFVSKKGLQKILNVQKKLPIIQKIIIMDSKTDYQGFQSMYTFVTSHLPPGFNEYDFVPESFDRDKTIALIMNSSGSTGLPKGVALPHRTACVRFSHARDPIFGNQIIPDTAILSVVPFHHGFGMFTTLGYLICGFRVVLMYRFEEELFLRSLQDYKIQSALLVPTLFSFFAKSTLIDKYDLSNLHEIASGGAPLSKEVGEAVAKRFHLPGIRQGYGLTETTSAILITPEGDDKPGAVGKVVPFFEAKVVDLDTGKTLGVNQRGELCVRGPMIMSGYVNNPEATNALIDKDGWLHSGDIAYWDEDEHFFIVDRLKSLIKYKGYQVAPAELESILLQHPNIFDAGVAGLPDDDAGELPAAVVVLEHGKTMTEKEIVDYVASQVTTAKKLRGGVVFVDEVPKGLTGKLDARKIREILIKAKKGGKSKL
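qHTS concentration-response profiling: light output of P. pyralis luciferase with luciferin and 10 uM ATP, imidazole buffer pH 7.2. Read by luminescence after 8-min room-temperature incubation.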
GFP derepression: epigenetic modulators derepressing GFP locus in mouse cells. Potency, µM (doses to about 46.1 µM). actives 0.09% (n = 68,000). mouse C127i GFP locus derepression, cytometry, 30 h
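Murine C127i mammary cells carrying a silenced, stably integrated CMV-driven GFP reporter were treated with compound for 30 hours at 37 C. After PBS washes, GFP-positive cells were counted by laser-scanning microplate cytometry.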
HBB splicing: alters splicing of the hemoglobin beta chain | Potency, µM (doses to about 46.1 µM), usual class: activators | HBB splicing reporter cell assay, activation; EGFP reporter with mutant IVS2-654 intron; response scale: normalised to 500 nM splice-correcting PNA | actives 0.06% (n = 65,000) | AID 925
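HeLa cells stably expressing EGFP interrupted by mutant beta-globin intron 2 (IVS2-654), 500/well in 2% FCS. Treated with compound for 2 days at 37C. Splicing correction scored as total well GFP intensity (488 nm excitation, 500-520 nm emission); 500 nM antisense PNA served as control.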
UbGFP stabilizer: proteasome inhibitors stabilizing ubiquitin-GFP reporter | Ubiquitin-GFP reporter cells, proteasome inhibition, GFP fluorescence; response scale: untreated = 0%, 10 µM MG-132 = 100% | Potency, µM (titrated, usually from 45.9 µM), most hits filed as activators | 67,000 tested, under 10 active | AID 526; active means well fitted activation curve with a large enough effect, not every such curve was filed as active; inconclusive means small, poorly fitted or top-dose-only effect, or another doubt; inactive means no such curve, though single readings can be large or run the other way
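Reporter cells (U2OS, ubiquitin-G76V-GFP fusion) are plated overnight, then treated 4 hr at 37 °C with compound titrations from 46 uM down to 2.9 nM. Activity is scaled against untreated cells and 10 uM MG-132.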
Numbers stand for hits; – = inactive; ? = inconclusive; · = no result shown; ! = not confirmed by another sample; [ ] = remark or other dose. Shown are actives, neighbours in structure and some others; about 2.6% of the full set was active somewhere. Unless noted, the call rests on the fitted dose curve; in most records, active means well fitted curve in the direction sought with a large enough effect; inconclusive means small, poorly fitted or top-dose-only effect, or another doubt; inactive means no such curve, though single readings can be large; an effect the other way counts as inactive or inconclusive.

SMILES	PK Bst	FLuc inh	GFP derepression	HBB splicing	UbGFP stabilizer
COc1ccc(-c2nc(C#N)c(NCCc3ccccc3)o2)cc1OC	–	12.6µM	–	–[0.369 µM]	–
Cc1ccc(-c2nnc(-c3cccc(Br)c3)o2)cc1	·	–	–	·	·
CSc1nnc2n(-c3ccccc3)c(=O)c3c4c(sc3n12)CCC4	2.8	–	–	–	–
CO[C@H]1COC(=O)CCC[C@@H](C)[C@H](OC)COC(=O)[C@H]2CCCN2C(=O)C/C=C\[C@@H]1C	·	–[11.4 µM]	·	–[9.22 µM]	·
CC(=C1C2C=CC1C1C(=O)NC(=O)C21)c1ccccc1 (centres undefined)	–	–	?	16µM	–
COc1cc(C(=O)NCCC2=CCCCC2)cc(OC)c1OC	·	–	–	–[0.0738 µM]	–[9.17 µM]
CC1C(=O)C(C)C(c2ccco2)NC1c1ccco1 (centres undefined)	–	–	–	–	–
Clc1ccccc1-c1nc(-c2cccnc2)no1	?	12.6µM	–	–	–
COc1ccc(NC(=O)c2cc(CC(C)C)on2)cc1OC	·	–	·	–	–
Cc1cc(C)cc(N(CC(=O)O)S(=O)(=O)c2cccnc2)c1	·	–	·	–	–
CCCNC(=O)OC[C@@H]1O[C@H](CCO/N=C2\c3cc(OC)ccc3O[C@H](c3cccc(OC)c3)[C@H]2O)C=C[C@@H]1Oc1ccc(OC)cc1	·	–[11.4 µM]	·	–[9.22 µM]	·
Cc1cc(C)c(/C=C2/C(=O)Nc3ccccc32)[nH]1	·	–	–	32µM	–
CC(C)Nc1ncnc2c1cnn2-c1ccc(Cl)cc1	·	2.5µM	·	–	–
Cc1ccc(-n2ncc3c(NCCCOC(C)C)ncnc32)c(C)c1	–	–	–	·	·
Nc1n[nH]c(-c2ccccc2)c1-c1ccccc1	·	–	–	–	–
CCOc1ccc(-c2nc(-c3ccccc3C)no2)cc1	8	2µM	–	–	–
O=C1CC(Sc2nnnn2C2CCCCC2)C(=O)N1c1ccccc1 (centres undefined)	·	16µM	–	–	–
CCOC(=O)c1c(C)nc2c3ccccc3ccn12	6.9	10µM	–	–	–
CCCOc1ccc(C(=O)Nc2ccc(N(C)C)cc2)cc1	·	–	–	–[0.0738 µM]	–[9.17 µM]
Cc1ccc(C)c(-c2nc3ccc(N)cc3[nH]2)c1	–	–	–	–	–
CCCC(=O)N(C)c1nnc(-c2ccc(OC)cc2)s1	–	16µM	–	·	–
c1ccc(CO[C@H]2NCCN2Cc2ccccc2)cc1	·	–[11.4 µM]	–[9.22 µM]	–[9.22 µM]	–[9.17 µM]
NC(=O)c1ccccc1N/C=C/C(=O)c1ccco1	?	10µM	–	–	–
CC(=O)N(O)[C@@H]1c2cc(C#N)ccc2OC(C)(C)[C@H]1O	·	·	·	–	·
CC(=O)c1ccc(OC2C=CC(C#Cc3ccc(Br)cc3)OC2CO)cc1 (centres undefined)	·	·	·	–[9.22 µM]	·
SMILES	PK Bst	FLuc inh	GFP derepression	HBB splicing	UbGFP stabilizer
Cc1cnc(CNc2nc(-c3ccc(N(C)C)cc3)nc3ccccc23)cn1	·	0.794µM	–[9.22 µM]	–	–
O=C(Nc1cccnc1)c1cn(-c2ccccc2)nc1-c1cccs1	10.2	10µM	–	–	–
COc1cccc(OCCSc2nnc3sc4ccccc4n23)c1	·	–	–	–	–
COC(=O)c1sccc1NC(=O)c1cc2c(s1)CCCC2	·	20µM	–	–	–
CO[C@H]1COC(=O)[C@H](C)NC(=O)C/C=C\[C@@H](C)[C@@H](NS(=O)(=O)c2ccc(C)cc2)COC(=O)C/C=C\[C@@H]1C	·	–[11.4 µM]	·	–[9.22 µM]	·
COCCCn1c(SCC(=O)OC2CCCCC2)nnc1-c1ccco1	·	25.1µM	–	–	–
COCCNc1ncnc2c1cnn2-c1ccc(Cl)cc1	10	10µM	–	·	·
COc1cc(CN2CCCCC2)cc2cc(C(=O)O)c(=O)oc12	·	–[11.4 µM]	–[9.22 µM]	–[9.22 µM]	–[9.17 µM]
COc1ccc(NS(=O)(=O)c2cccc(-c3nnc4n3CCCCC4)c2)cc1	–	–	–	–	–
CC(C)OCCCNc1ncnc2c1cnn2-c1ccccc1	8.88	3.98µM	–	·	·
CCOC(=O)c1ccc(NC(=O)N2CCN(CCc3ccccc3)CC2)cc1	·	25.1µM	–	–	–
Oc1[nH]c2ccccc2c1C=Nc1ccc2c(c1)OCCO2	3.15	3.98µM	–	–	–
Cc1ccc(C(=O)Nc2ccc3c(c2)ncn3C)cc1	·	25.1µM	–	–	–
C[C@@H](C(=O)N[C@@H](CO)Cc1ccccc1)[C@H]1C[C@]1(C)[C@H](NC(=O)OCc1ccccc1)c1ccccc1	·	·	·	–	·
Cc1ccc(N2C(=O)c3ccccc3C2Nc2ccccc2F)nc1 (centres undefined)	·	–	·	–	–
c1cncc(-c2nc(-c3ccc4c(c3)OCO4)cs2)c1	?	13µM	–	–	–
c1ccc(-c2cnc(-c3cccnc3)o2)cc1	·	–	–	–[9.22 µM]	–
CC(=O)Nc1cccc(-c2nc3ccc(NC(C)=O)cc3[nH]2)c1	–	16µM	–	·	–
CN(C)c1cc(-c2cccc(NS(C)(=O)=O)c2)ncn1	·	–[2.29 µM]	–[9.22 µM]	–	–
Nc1ccc2oc(-c3cc(Br)ccc3Cl)nc2c1	·	–	–	·	·
CN(C)/C=N/c1cnc(C(=O)c2ccc(Cl)cc2)n1C	·	12.6µM	–	–	–
Clc1ccc(-c2nnc(SCc3ccon3)o2)c(Cl)c1	10	7.9µM	–	–	–
CC(C)c1cc(C(=O)Nc2cccc(Cl)c2)no1	–	13µM	–	–	–
OCCOCCNc1ncnc2c1cnn2-c1ccccc1	–	–	–	·	·
COc1ccccc1NC(=O)CSc1nnc(-c2ccco2)n1Cc1ccco1	·	25.1µM	–	–	–
SMILES	PK Bst	FLuc inh	GFP derepression	HBB splicing	UbGFP stabilizer
Cc1ccc(C(=O)Nc2ncc(Cc3ccc(F)cc3)s2)o1	·	20µM	–	–	–
Cc1ccccc1-n1c(C)nnc1SCc1nc2ccccc2s1	·	20µM	–	–	–
COc1ccc(/C=N\n2nnc3ccccc32)cc1	2.2	3.2µM	–	–	–
c1ccc(CNc2ncnc3c2cnn3-c2ccccc2)cc1	–	–	–	–	–
O=c1c(-c2cccs2)nc2cnc(N3CCNCC3)nc2n1C1CC1	·	–[11.4 µM]	–[9.22 µM]	–	–
Nc1nc(C(=O)O)c(N=Nc2ccccc2)c(=O)[nH]1	·	–[11.4 µM]	–[9.22 µM]	–[9.22 µM]	–[9.17 µM]
CCc1ccc(N2C(=O)c3sc4nnc(C)c(=O)n4c3C2=O)cc1	·	–	10µM	–	–
Cc1cc(C2(c3cc(C)c(O)c(C(=O)O)c3)OS(=O)(=O)c3ccccc32)cc(C(=O)O)c1O	·	–[11.4 µM]	–[9.22 µM]	–[9.22 µM]	–[9.17 µM]
CC(=O)O[C@]1(C(C)=O)CC[C@@H]2[C@@H]3C=C(Cl)C4=CC(=O)[C@H]5C[C@@H]5[C@]4(C)[C@H]3CC[C@]21C	·	–	–	–	–
COc1ccc(OC2C=CC(C#Cc3ccc(F)cc3F)OC2CO)cc1 (centres undefined)	·	·	·	–[9.22 µM]	·
COc1ccc(C(=O)Oc2c(CN3CCOCC3)cc(Cl)c3cccnc23)cc1	–	–	7.9µM	–	–
N#C/C(=C\c1ccc(O)c(O)c1)C(=O)Nc1ccccc1	·	25µM!	–	–	–
NNC(=O)[C@@H](O)[C@H](O)[C@H](O)CO	·	–[11.4 µM]	–[9.22 µM]	–[9.22 µM]	–[9.17 µM]
c1ccc(-c2cccc(-c3ccccn3)n2)nc1	–	–	–	–	–
Cc1cc(C(=O)NCCC2=CCCCC2)c(C)o1	·	15.8µM	–	–	–
COc1ccc(-c2cc(C(=O)OCC(=O)N(C)C)c3ccccc3n2)cc1	9.8	20µM	–	–	–
